The values below come from PubChem BioAssay AID602250 (The Scripps Research Institute Molecular Screening Center, 2012).

Hit rate of the full screen: of about 360,000 compounds, about 2,200 (0.61%) were called active. The entries come from a sample that favours actives as a whole. Unmarked numbers belong to inactive results.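 How the source made its calls: active means inhibition above a per-plate cutoff, the plate's mean sample inhibition plus 3 SD (cut at about 24% in these data); inactive means the rest.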

The nature of the experiment: nonselective inhibitors of ATP calcium response in CHO-K1, primary screen, counter-screen for M1 antagonist project, cell-based, Fluo-8 calcium fluorescence, full deck, 1536-well (AID 602250).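 Further: 0% = DMSO plus EC80 ATP and 100% = DMSO alone without ATP.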 The note with it: CHO-K1 parental, ATP-induced calcium, Fluo-8 fluorescence; at 3 µM; active compounds read high.
With `O=C1CN(C(=O)COC(=O)c2cnc(Cl)c(Cl)c2)c2ccccc2N1`, the inhibition (usually the relative decrease from the control value, in per cent) was -25%.
To `COc1ccc(-c2nn(C)c(=O)c3ccccc23)cc1CNC(=O)C1CCCCC1` belongs 3.7%; to `CCC(=O)N1Cc2cc(C(=O)NCc3cccc(F)c3)nc(-c3cccc(C4=CCCC4)c3)c2[C@H]1CCO`, -1.18%.
Take `CCN(CC(=O)NC(C)C)C(=O)CCNC(=O)c1ccc(Cl)cc1`: the inhibition is -14.6%.
For `CSc1nsc(SCC(=O)Nc2cc(C(=O)O)ccc2C)n1`, the inhibition is -5.18%.
In the case of `COc1cc(/C=C(\C#N)C(=O)Nc2ccc3ccccc3c2)c([N+](=O)[O-])cc1OC`, the inhibition is 0.2%.
To `CN1CCN(Cc2nc3cc(NC(=O)COc4ccc([N+](=O)[O-])cc4)ccc3n2C)CC1` belongs -3.48%.
To `Cc1nn(-c2ccccc2)c(C)c1/C=N/NC(=O)CSc1nc2ccccc2c(=O)n1-c1ccccc1` belongs 14.8%.
As to `Cc1cc(=O)n2nc(N3CCCC(C(=O)N4CCN(C)CC4)C3)sc2n1` (stereo unspecified), the inhibition was 26.5% (active).
With `N#Cc1cc([N+](=O)[O-])ccc1NCC1CCCO1` (stereo unspecified) the figure was -8.37%; with `CCCCCCN1C[C@@H](O)[C@H](n2cc(COC(=O)c3ccccc3)nn2)C[C@@H]1c1ccc(Cl)cc1`, 0.85%.
With `CCCS(=O)(=O)NC(=O)C1(C)CCCN(C(=O)c2cccs2)C1` (stereo unspecified), the inhibition is -9.34%.
Turning to `Cc1ccc(NC(=O)[C@H](Cc2ccccc2)NC(=O)C2CCNCC2)cc1`, the inhibition is -21.4%.
For the compound `CC(=O)Nc1ccc(S(=O)(=O)N2CCN(S(=O)(=O)c3cccs3)CC2)cc1`, the inhibition was 6.03%.
As for `COc1ccc(S(=O)(=O)NC2(C(F)(F)F)N=C3SCCN3C2=O)cc1` (stereo unspecified), the inhibition was 6.7%.
With `CC1(C(=O)O)CCC(C(=O)Nc2ccc(Cl)c(Cl)c2)C1(C)C` (stereo unspecified), the inhibition was -12.5%.
Regarding `CC(=O)c1cccc(OCc2cc(C(=O)NC(C)Cc3cccnc3)no2)c1` (stereo unspecified), the inhibition is -0.09%.
Consider `Cc1ccccc1C(=O)NCCN=C1NS(=O)(=O)c2ccccc21`, for which the inhibition was 27.1% (active).
In the case of `COc1ccc(C(=O)OCC(=O)Nc2cccc(C(C)=O)c2)cc1OC`, the inhibition is -4.37%.
`O=C(NC1(C(F)(F)F)N=C2SCCN2C1=O)c1ccco1` (stereo unspecified): the inhibition was 23.7% (active).
As for `CN(C)c1ccc(CSc2ccccc2)cc1`, the inhibition was -21.6%.
As to `O=S(=O)(c1cccc(S(=O)(=O)N2CCC(n3nnc4ccccc43)CC2)c1)N1CCCCC1`, the inhibition was 25.7% (active).
Take `Cc1ccc(S(=O)(=O)c2c[nH]c3ccc(Cl)cc3c2=O)cc1`: the inhibition was 0.53%.
With `CN1CCc2c(sc3c2c(NCc2ccco2)nc2nnnn23)C1` the figure was -19.9%; with `COc1ccccc1OCC(=O)OCc1cc(-c2ccco2)on1`, -11.2%.
As to `OC(CN=c1sc2ccccc2n1CC(O)COc1ccccc1)COc1ccccc1` (stereo unspecified), the inhibition is 62.5% (active).
With `CCOc1ccc(C2NC(=S)NC3=C2CCc2ccccc23)cc1` (stereo unspecified) the figure was 4.36%; with `CCn1c(=O)c(=O)[nH]c2c(=O)oc3ccc(S(=O)(=O)Nc4ccc(OC)cc4)cc3c21`, -7.54%.
Regarding `CN(C(=O)CN1C(=O)NC(C)(CCc2ccccc2)C1=O)c1ccccc1` (stereo unspecified), the inhibition is -3.27%.
Turning to `O=C(NCC(c1cccs1)N1CCOCC1)c1cc(Cl)ccc1[N+](=O)[O-]` (stereo unspecified), the inhibition was 10.5%.
With `COc1ccccc1C(=O)Nc1cccc(C(=O)N2CCOCC2)c1`, the inhibition was -9.07%.
In the case of `CCSc1ncnc2c(C#N)c3n(c12)CCCCC3`, the inhibition was 40.4% (active).
Consider `O=C(CC1Sc2ccccc2NC1=O)NNc1ccc(Cl)c(Cl)c1` (stereo unspecified), for which the inhibition is -13.4%.
`COc1ccc(CCNC(=O)Cc2ccc(C)cc2)cc1OC`: the inhibition was 8.59%.
As to `O=C(Nc1ccc(OCCO)cc1)c1csc([C@H]2C[C@H](O)[C@@H](CO)O2)n1`, the inhibition is 25.4% (active).
In the case of `CCCc1cc(=O)[nH]c(SCC(=O)Nc2sc3c(c2C#N)CCCC3)n1`, the inhibition was 5.46%.
Consider `O=C(N/N=C/c1ccc(OC(=O)c2ccccc2Cl)cc1)c1ccc(O)cc1`, for which the inhibition is 24.1% (active).
For the compound `O=C1OC(c2ccc(Cl)cc2)=N/C1=C\c1cccnc1`, the inhibition was 32.7% (active).
Regarding `O=C(NCCCN1CCOCC1)c1cc(-c2ccc(Cl)cc2)on1`, the inhibition is -8.77%.
With `CCc1ccccc1NC(=O)CN1CCN(C(=O)c2cc(C3CC3)nn2-c2ccccc2)CC1`, the inhibition was -11.2%.
As to `COc1ccccc1CNC(=O)c1cc(-c2cc(Cl)ccc2C)n[nH]1`, the inhibition is -17.7%.
Turning to `COc1ccc(C(=O)N2CCCC(C(=O)c3ccccc3OC)C2)cc1OC` (stereo unspecified), the inhibition was 36.9% (active).
In the case of `O=C(Nc1ccc(Cl)c(Cl)c1)c1ccccc1NC(=O)C1CC=CCC1C(=O)O` (stereo unspecified), the inhibition is 3.94%.
As to `COc1ccc(CC(=O)Nc2nc(-c3ccc(F)c(F)c3)cs2)cc1OC`, the inhibition was 32.9% (active).
`O=C(CCc1nnc(Cc2ccc3c(c2)OCO3)o1)NCCc1ccccc1Cl`: the inhibition is -0.82%.
As for `CCN(CC)CC(=O)Nc1sc2c(c1C(=O)c1ccccc1C)CCC2`, the inhibition is 3.09%.
As to `COc1ccc(NS(=O)(=O)c2ccc(N3CCN(CCO)CC3)c([N+](=O)[O-])c2)cc1`, the inhibition is 4.94%.
On to `CCOC(=O)c1cnc(SCC(=O)Nc2cccc(OC)c2)nc1N`, for which the inhibition was 11.2%.
Regarding `Cc1ccsc1C(=O)NCCc1ccco1`, the inhibition is -8.62%.
On to `CCN1N=C(c2ccccc2)CCC1=O`, for which the inhibition is -1.49%.
`Cc1scc(C(=O)NNC(=S)NCc2ccccc2)c1C`: the inhibition is -15.3%.
Regarding `COC(=O)c1ccccc1NC(=O)CN(Cc1ccc(Cl)cc1)S(C)(=O)=O`, the inhibition was -17.4%.
`CCN(CC)CCn1c2c(c(SCC(=O)Nc3nc4ccccc4s3)nc1=O)CCCC2`: the inhibition is 28.3% (active).
With `Cc1ccc(C)c(NC(=O)C2Cc3ccccc3CN2C(=O)OCc2ccccc2)c1` (stereo unspecified), the inhibition is -8.92%.
As for `O=C(COC(=O)CCCSc1nc2ccccc2[nH]1)Nc1ccc(Oc2ccccc2)cc1`, the inhibition is 0.31%.
For the compound `CN(Cc1nc(-c2cnccn2)no1)Cc1n[nH]c2c1CCCCC2`, the inhibition was -7.73%.
In the case of `CCC(C)(C)NC(=O)C(c1ccc(O)cc1)N(C(=O)Cn1nnc2ccccc21)c1ccc(NC(C)=O)cc1` (stereo unspecified), the inhibition is -17.9%.
Take `O=C(c1ccc(N2CCCC2=O)cc1)N1CCN(c2ccc(C(F)(F)F)cc2[N+](=O)[O-])CC1`: the inhibition is 44% (active).
As to `CC[C@]12c3[nH]c4ccc(OC)cc4c3CCN1C(=O)C(CC(=O)NCCN1CCOCC1)C[C@@H]2C(=O)N1CCN(C(=O)C2CC2)CC1` (stereo partly specified), the inhibition is -4.64%.
On to `O=C(C1CCCN(S(=O)(=O)c2ccccc2)C1)N1CCN(c2ccc(F)cc2)CC1` (stereo unspecified), for which the inhibition is -2.45%.
Regarding `COc1ccc(Cl)cc1NC(=O)Cn1nc(-c2ccc(C)cc2)n(C)c1=S`, the inhibition was -1.73%.
With `COc1ccc(C(C[N+](=O)[O-])n2nc(C)cc2C)cc1` (stereo unspecified) the figure was -0.39%; with `CCNC(=S)NNC(=O)C1CCN(Cc2ccccc2)CC1`, -12.2%; with `CN(Cc1cnccn1)C(=O)c1cc(COc2cccc(C(F)(F)F)c2)on1`, -4.38%.
With `COc1ccc(S(=O)(=O)Nc2ccc3oc(C)c(C(C)=O)c3c2)cc1` the figure was 9.32%.
`O=C(O)c1ccccc1-c1ccccc1C(=O)Nc1nccs1`: the inhibition is -12.8%.
Turning to `COc1cc(C(=O)NCc2cc3cc(Cl)ccc3n2C)cc(OC)c1OC`, the inhibition was -7.3%.
`COc1cc(OC)cc(-c2nnc(SCC(=O)Nc3ccc(C(=O)O)cc3)s2)c1`: the inhibition was -8.28%.
To `COc1cc(Cl)ccc1OCc1cc(C(=O)N2CC[C@@H]3CCCC[C@H]3C2)no1` belongs 30.9% (active); to `Cc1ccc(C2=C/C(=C\c3cccnc3)C(=O)O2)cc1`, 6.03%; to `O=C(NN1C(=O)C2CCCCC2C1=O)c1ccco1` (stereo unspecified), -4.97%.
As for `C=CCNC(=O)/C=C/c1ccc(C(C)C)cc1`, the inhibition was -7.72%.
Turning to `CCN(CC(=O)Nc1ccc2c(c1)OCO2)S(=O)(=O)c1ccccc1`, the inhibition is -6.57%.
Take `COC(=O)c1ccc(CN2CCCC(C(=O)Nc3cccc(-n4cnnn4)c3)C2)cc1` (stereo unspecified): the inhibition was 0.04%.
In the case of `CC(=O)c1ccc(NC(=O)CCNS(=O)(=O)c2cc(Br)cnc2N)cc1`, the inhibition was 0.07%.
As for `CCOC(=O)c1c(N=CN(C)C)c(C#N)c2n1CCCC2`, the inhibition is -8.04%.
With `COCC(C)NC(=O)c1ccc(-n2nc(C(F)(F)F)cc2-c2cccs2)cc1` (stereo unspecified) the figure was -4.35%; with `CC(=O)c1cccc(S(=O)(=O)N2CCC(n3nnc4cc(F)ccc43)CC2)c1`, -5.37%; with `N/C(=N\OC(=O)N1c2ccccc2Sc2ccccc21)c1ccc(Br)cc1`, -4.6%.
Take `Cc1cc(-c2nnc(SCC(=O)Nc3ccc(S(N)(=O)=O)cc3)n2N)n[nH]1`: the inhibition is -13.8%.
With `COC(=O)c1ccc(C(=O)NC2CC(C)(C)Cc3c2cnn3-c2ccc(F)cc2)nc1` (stereo unspecified), the inhibition was -7.53%.
As to `CC(=O)c1cc(C#N)c(SCC(=O)Nc2nccs2)nc1C`, the inhibition is -13.3%.
`Cc1oc2c(F)c(F)c(F)c(F)c2c1S(=O)(=O)Nc1cccc(C(F)(F)F)c1`: the inhibition is 27.9% (active).
For `N/C(=N\OC(=O)/C=C/c1ccccc1)c1ccc(Br)cc1`, the inhibition is 24.5% (active).
On to `CCOC(=O)[C@H]1[C@H]2COc3ccc(Br)cc3[C@@H]2N2C(=O)CN(C)C(=O)[C@@]12C`, for which the inhibition is -3.65%.
On to `CCSc1nc(C)c(CCOc2cccc(C)c2)c(=O)[nH]1`, for which the inhibition was 11.1%.
`N#CC1(Nc2ccc(-c3ccc(Cl)cc3)cc2)CCCC1`: the inhibition is -8.66%.
Take `O=C(CCn1nnnc1CN1CCOCC1)N1CCC(c2ccccc2Cl)C1` (stereo unspecified): the inhibition was -9.8%.
To `COc1cc(OC)cc(C(=O)NC(=S)N2CCN(c3ccc(C(F)(F)F)cc3[N+](=O)[O-])CC2)c1` belongs 5.86%; to `CCN(CC(=O)Nc1cc(Cl)ccc1C)C(=O)CN1C(=O)NC2(CCCC2)C1=O`, -4.87%.
With `NS(=O)(=O)c1ccc(NC(=O)COC(=O)C2(c3ccc(F)cc3)CCCC2)cc1`, the inhibition is 31.1% (active).
